Assay results from PubChem BioAssay (NCI).
About 79,000 compounds went through this panel and 15% of them were active in at least one assay; those are over-represented in the sample as a whole. Unmarked numbers belong to inactive results. Active and inactive are the calls of the source. Rule as the data show it: active = growth inhibition above about 70%; inactive = the rest.

Columns and labels:
[1] = NCI Yeast Anticancer Drug Screen. Data for the rad52 strain (AID 147);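 also: 0% = growth of vehicle-treated control cultures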; details: S. cerevisiae rad52 mutant growth inhibition, active compounds read high
How it was run: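 Inhibition of yeast growth, referenced to vehicle controls, was the measured output for a strain with defective DNA damage repair.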

[2] = NCI Yeast Anticancer Drug Screen. Data for the wt1 strain (AID 149);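 also: 0% = growth of vehicle-treated wt1 cultures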; details: S. cerevisiae wt1 strain (SPY 50644) growth inhibition, active compounds read high
How it was run: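 Measured: growth of wt1 yeast under compound versus vehicle treatment, reported as inhibition.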

[3] = NCI Yeast Anticancer Drug Screen. Data for the rad50EPP+ strain (AID 151);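 also: 0% = growth of vehicle-treated control cultures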; details: S. cerevisiae rad50 mutant strain, active compounds read high
How it was run: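 Genetically defined yeast (rad50EPP+, DNA damage repair alteration) is grown with compound, and inhibition of growth is expressed relative to vehicle-treated controls.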

[4] = NCI Yeast Anticancer Drug Screen. Data for the mgt1 strain (AID 153); details: S. cerevisiae mgt1 mutant growth inhibition, active compounds read high
How it was run: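 In the mgt1 strain, test compounds were added and growth inhibition was determined relative to vehicle-treated controls.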

[5] = NCI Yeast Anticancer Drug Screen. Data for the rad50 strain (AID 155);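 also: 0% = growth of vehicle-only cultures of the same strain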; details: S. cerevisiae rad50 strain growth inhibition, active compounds read high
How it was run: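 Growth of the mutant yeast was measured after compound exposure and referenced to vehicle-treated cultures.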

[6] = NCI Yeast Anticancer Drug Screen. Data for the mec2-1 strain (AID 157); details: S. cerevisiae mec2-1 strain, active compounds read high
How it was run: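 Each compound was tested on mec2-1 yeast, a strain altered in DNA damage repair or cell cycle control. Growth inhibition is reported relative to vehicle.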

[7] = NCI Yeast Anticancer Drug Screen. Data for the rad14 strain (AID 159);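 also: 0% = growth of vehicle-treated control cultures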; details: S. cerevisiae rad14 strain growth inhibition, active compounds read high
How it was run: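 Here, inhibition of yeast growth was measured after compound exposure, using a strain with a genetic defect in DNA damage repair and vehicle-treated cultures as the reference.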

[8] = NCI Yeast Anticancer Drug Screen. Data for the sgs1 mgt1 strain (AID 161);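 also: 0% = growth of cultures given vehicle only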; details: S. cerevisiae sgs1 mgt1 strain, active compounds read high
How it was run: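 Read-out: growth inhibition vs vehicle controls. Cells: mutant yeast strain deficient in DNA damage repair.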

[9] = NCI Yeast Anticancer Drug Screen. Data for the CLN2oe strain (AID 163);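 also: 0% = growth of vehicle-only control cultures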; details: S. cerevisiae CLN2oe strain, active compounds read high
How it was run: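 First, the altered yeast strain was treated with each compound; second, its growth was measured; finally, inhibition was derived by comparison with vehicle controls.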

[10] = NCI Yeast Anticancer Drug Screen. Data for the cln2 rad14 strain (AID 165);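 also: 0% = growth equal to vehicle treated cultures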; details: S. cerevisiae cln2 rad14 strain, active compounds read high
How it was run: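 Test compounds were added to cln2 rad14 yeast cultures; inhibition of growth was then determined by comparison with vehicle treatment.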

[11] = NCI Yeast Anticancer Drug Screen. Data for the bub3 strain (AID 167); details: S. cerevisiae bub3 mutant strain, active compounds read high
How it was run: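 Whole-cell yeast assay. The mutant strain was incubated with compounds, and growth inhibition was determined by comparison with vehicle-treated cells.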

[12] = NCI Yeast Anticancer Drug Screen. Data for the wt2 strain (AID 169);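 also: 0% = growth of vehicle-treated yeast cultures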; details: S. cerevisiae wt2 strain growth inhibition, active compounds read high
How it was run: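 The panel's yeast strains carry defined changes in DNA repair or cell cycle genes. Each strain is grown with compound, and growth loss is scored relative to vehicle.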

[13] = NCI Yeast Anticancer Drug Screen. Data for the mlh1 strain (AID 171);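 also: 0% = growth of vehicle-treated control cultures of the same strain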; details: S. cerevisiae mlh1 strain growth inhibition, active compounds read high
How it was run: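 Inhibition values reflect reduced yeast growth in the presence of compound, referenced to vehicle controls, using a strain chosen for its alteration in DNA repair or cell cycle control.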

[14] = NCI Yeast Anticancer Drug Screen. Data for the sgs1 strain (AID 173);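 also: 0% = growth of vehicle-only control cultures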; details: S. cerevisiae sgs1 mutant, active compounds read high
How it was run: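 Vehicle-treated cultures served as reference for growth inhibition of a yeast strain altered in DNA damage repair or cell cycle control after compound exposure.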

[15] = NCI Yeast Anticancer Drug Screen. Data for the mlh1 rad18 strain (AID 175); details: S. cerevisiae mlh1 rad18 strain growth inhibition, active compounds read high
How it was run: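 Inhibition values reflect reduced growth of mutant yeast versus vehicle-treated controls following compound exposure; the mutations affect DNA damage repair.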

[16] = NCI Yeast Anticancer Drug Screen. Data for the rad18 strain (AID 177); details: S. cerevisiae rad18 mutant growth inhibition, active compounds read high
How it was run: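 Steps: expose repair-mutant yeast to compound; measure growth; express as inhibition relative to vehicle control.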

[17] = at 5.0 µM (retest, dose inferred, filed as 0.5)
[18] = at 50.0 µM (retest, dose inferred, filed as 5.0)

## COC1CC(CC2CCC(C)C(C(C)C(=O)O)O2)OC2(OC(C)(C3CCC(C)(C4OC(C5OC(O)(CO)C(C)CC5C)CC4C)O3)CC2C)C1C (stereo not drawn)
[1]; at 1.2 µM
  growth inhibition: 17%
[1]; at 3.7 µM
  growth inhibition: -3%
[1]; at 11.0 µM
  growth inhibition: 22%
[1]; at 33.0 µM
  growth inhibition: 93% (active)
[1]; at 100.0 µM
  growth inhibition: 98% (active)
[2]; at 1.2 µM
  growth inhibition: -2%
[2]; at 3.7 µM
  growth inhibition: -9%
[2]; at 11.0 µM
  growth inhibition: 5%
[2]; at 33.0 µM
  growth inhibition: 93% (active)
[2]; at 100.0 µM
  growth inhibition: 98% (active)
[3]; at 1.2 µM
  growth inhibition: -12%
[3]; at 3.7 µM
  growth inhibition: 0%
[3]; at 11.0 µM
  growth inhibition: -12%
[3]; at 33.0 µM
  growth inhibition: 40%
[3]; at 100.0 µM
  growth inhibition: 90% (active)
[4]; at 1.2 µM
  growth inhibition: 14%
[4]; at 3.7 µM
  growth inhibition: -5%
[4]; at 11.0 µM
  growth inhibition: 27%
[4]; at 33.0 µM
  growth inhibition: 91% (active)
[4]; at 100.0 µM
  growth inhibition: 98% (active)
[5]; at 1.2 µM
  growth inhibition: 24%
[5]; at 3.7 µM
  growth inhibition: 19%
[5]; [17]
  growth inhibition: 36%
[5]; at 11.0 µM
  growth inhibition: 34%
[5]; at 33.0 µM
  growth inhibition: 96% (active)
[5]; [18]
  growth inhibition: 95% (active)
[5]; at 50.0 µM
  growth inhibition: 84.6% (active)
[5]; at 100.0 µM
  growth inhibition: 98% (active)
[6]; at 1.2 µM
  growth inhibition: -2%
[6]; at 3.7 µM
  growth inhibition: -7%
[6]; [17]
  growth inhibition: 28%
[6]; at 11.0 µM
  growth inhibition: 12%
[6]; at 33.0 µM
  growth inhibition: 90% (active)
[6]; [18]
  growth inhibition: 95% (active)
[6]; at 50.0 µM
  growth inhibition: 90% (active)
[6]; at 100.0 µM
  growth inhibition: 97% (active)
[7]; at 1.2 µM
  growth inhibition: 5%
[7]; at 3.7 µM
  growth inhibition: -6%
[7]; at 11.0 µM
  growth inhibition: -4%
[7]; at 33.0 µM
  growth inhibition: 89% (active)
[7]; at 100.0 µM
  growth inhibition: 96% (active)
[8]; [17]
  growth inhibition: -1%
[8]; [18]
  growth inhibition: 91% (active)
[8]; at 50.0 µM
  growth inhibition: 89% (active)
[9]; at 1.2 µM
  growth inhibition: -46%
[9]; at 3.7 µM
  growth inhibition: -22%
[9]; at 11.0 µM
  growth inhibition: 50%
[9]; at 33.0 µM
  growth inhibition: 93% (active)
[9]; at 100.0 µM
  growth inhibition: 96% (active)
[10]; [17]
  growth inhibition: 26%
[10]; [18]
  growth inhibition: 88% (active)
[10]; at 50.0 µM
  growth inhibition: 84% (active)
[11]; at 1.2 µM
  growth inhibition: -4%
[11]; at 3.7 µM
  growth inhibition: -4%
[11]; [17]
  growth inhibition: 3%
[11]; at 11.0 µM
  growth inhibition: 25%
[11]; at 33.0 µM
  growth inhibition: 84% (active)
[11]; [18]
  growth inhibition: 82% (active)
[11]; at 50.0 µM
  growth inhibition: 86.3% (active)
[11]; at 100.0 µM
  growth inhibition: 97% (active)
[12]; at 1.2 µM
  growth inhibition: -46%
[12]; at 3.7 µM
  growth inhibition: -46%
[12]; at 11.0 µM
  growth inhibition: -18%
[12]; at 33.0 µM
  growth inhibition: 60%
[12]; at 100.0 µM
  growth inhibition: 91% (active)
[13]; at 1.2 µM
  growth inhibition: -3%
[13]; at 3.7 µM
  growth inhibition: -15%
[13]; at 11.0 µM
  growth inhibition: 0%
[13]; at 33.0 µM
  growth inhibition: 83% (active)
[13]; at 100.0 µM
  growth inhibition: 97% (active)
[14]; at 1.2 µM
  growth inhibition: -36%
[14]; at 3.7 µM
  growth inhibition: -22%
[14]; at 11.0 µM
  growth inhibition: -12%
[14]; at 33.0 µM
  growth inhibition: 88% (active)
[14]; at 100.0 µM
  growth inhibition: 97% (active)
[15]; [17]
  growth inhibition: 30%
[15]; [18]
  growth inhibition: 96% (active)
[15]; at 50.0 µM
  growth inhibition: 87.8% (active)
[16]; at 1.2 µM
  growth inhibition: -17%
[16]; at 3.7 µM
  growth inhibition: -25%
[16]; at 11.0 µM
  growth inhibition: -11%
[16]; at 33.0 µM
  growth inhibition: 93% (active)
[16]; at 100.0 µM
  growth inhibition: 97% (active)
